# Screens deposited in PubChem BioAssay by National Center for Advancing Translational Sciences (NCATS).
# gsp ag – gsp mutant agonism | gsp mutant cells, cAMP HTRF, 30 min | Potency, µM (top dose mostly 76.9 µM), for the others: at the top dose activation (cAMP increase), actives largely listed as activators | actives 0.13% (n = 340,000); active = well fitted activation curve with a large enough effect; inconclusive = small, poorly fitted or top-dose-only effect, or another doubt; inactive = no such curve, though single readings can be large or run the other way; cell line not stated here;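 also: phosphodiesterase inhibitor Ro 20-1724 added with compounds to block cAMP breakdown; potency is read from the fitted curve at half-maximal effect; nearly all actives have a fitted effect of over 60% in size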
#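 Cells in DMEM/10% FBS with G418 were pretreated with compounds in DMSO plus […] (300 uM stock) for 30 min at 37C. cAMP was measured by HTRF (cAMP-d2 plus anti-cAMP antibody-K) after 30 min at room temperature.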
# TSHR antag – blocks TSH signaling through the human TSH receptor; P16473; TSHR-expressing cells, TSH-stimulated cAMP HTRF, 2 h; active compounds read low; activity change, negative = inhibition, % at 11.5 µM; actives 0.2% (n = 330,000);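 active = activity change below a set negative limit, meaning inhibition stronger than a set level, cut at about -70% in these data; inconclusive = activity change between two set negative limits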; also: % is scaled to controls: 0 for no effect and ±100 for the full control effect
# Target sequence (P16473 whole entry, looked up): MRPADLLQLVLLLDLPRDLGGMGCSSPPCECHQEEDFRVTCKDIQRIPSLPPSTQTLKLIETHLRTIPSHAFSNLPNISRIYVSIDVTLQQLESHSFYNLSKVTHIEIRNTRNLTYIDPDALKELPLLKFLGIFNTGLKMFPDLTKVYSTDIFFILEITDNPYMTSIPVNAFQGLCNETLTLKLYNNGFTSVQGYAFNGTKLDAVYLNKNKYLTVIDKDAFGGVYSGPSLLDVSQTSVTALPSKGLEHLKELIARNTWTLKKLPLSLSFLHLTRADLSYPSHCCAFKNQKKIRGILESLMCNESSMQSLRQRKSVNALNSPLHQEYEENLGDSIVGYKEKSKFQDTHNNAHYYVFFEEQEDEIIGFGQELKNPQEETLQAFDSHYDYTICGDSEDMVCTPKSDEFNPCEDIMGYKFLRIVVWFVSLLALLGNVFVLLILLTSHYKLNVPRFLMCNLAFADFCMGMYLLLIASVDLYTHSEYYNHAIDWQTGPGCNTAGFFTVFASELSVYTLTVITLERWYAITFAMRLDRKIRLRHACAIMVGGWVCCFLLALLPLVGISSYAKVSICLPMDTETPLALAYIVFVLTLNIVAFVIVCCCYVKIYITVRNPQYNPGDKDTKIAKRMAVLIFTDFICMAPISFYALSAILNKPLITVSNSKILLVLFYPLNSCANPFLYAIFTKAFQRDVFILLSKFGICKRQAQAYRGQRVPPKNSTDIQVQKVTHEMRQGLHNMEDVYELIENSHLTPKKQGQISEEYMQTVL
#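 TSHR-expressing cells, 200/well, pre-treated with compound, then stimulated with EC80 TSH (4nM final) for 2 hours at 37 deg C. cAMP measured by competitive HTRF: anti-cAMP cryptate antibody in lysis buffer plus cAMP-d2, read after 30 minutes at room temperature.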
# pAkt inh – inhibitors of Akt phosphorylation; Neuro2A IGF-stimulated pAkt S473 HTRF, 20 min; active compounds read low; activity change, % for hits at 50 µM; actives 0.32% (n = 360,000); AID 651550; in the data active = activity change below about -80%; inconclusive = mostly about -51% to -80%; also: % is scaled to controls: 0 for no effect and ±100 for the full control effect
#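 Neuro2A cells in DMEM with 0.5% FBS, overnight at 37 deg C, given compound at single 50 µM final, then IGF (6 nM final) for 20 min at 37 deg C. Lysed; phospho-Akt Ser473 by HTRF after 24 h, 665/615 ratio.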
# gsp antag – gsp mutant antagonism; actives 0.4% (n = 340,000); AID 624288; Potency, µM (titrated, usually from 76.9 µM), without a hit: top-dose activity change, negative = inhibition, actives largely listed as inhibitors; gsp-mutant cells, cAMP HTRF, 30 min; calls by dose curve; cell line not stated here;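 also: intracellular cAMP measured with PDE inhibitor Ro 20-1724 present during compound exposure; potency is read from the fitted curve at half-maximal effect; % is scaled to controls: 0 for no effect and ±100 for the full control effect; nearly all actives have a fitted effect of over 65% in size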
#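 HTRF cAMP measurement after 30 min RT detection following 30 min, 37C compound treatment alongside […] (added as 300 uM solution) in G418-selected cells seeded at 2000/well and grown 16–24 h.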
# RXFP1 antag – antagonists of human relaxin receptor RXFP1. HEK293-RXFP1, relaxin-stimulated cAMP HTRF, 30 min; active compounds read low. activity change, negative = inhibition, % at 57.5 µM. AID 1259400. actives 0.59% (n = 350,000);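 active = activity change of -60% or lower, but not beyond a set lower limit; inconclusive = change between -60% and -40%, or beyond the set limit; inactive = change above -40%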; also: % is scaled to controls: 0 for no effect and ±100 for the full control effect
# RXFP1 agonist – agonists of human relaxin receptor RXFP1; actives 0.3% (n = 370,000); HEK293T-RXFP1 cAMP TR-FRET, 30 min; response scale: percent of porcine relaxin response, buffer zero; Potency, µM (highest dose often 57.5 µM), for inactives: top-dose activation, usual class: activators; Q9HBX9; active = well fitted activation curve with a large enough effect; inconclusive = small, poorly fitted or top-dose-only effect; also: potency is read from the fitted curve at half-maximal effect; % is scaled to controls: 0 for no effect and ±100 for the full control effect; nearly all actives have a fitted effect of over 60% in size
#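 HEK293T cells stably expressing RXFP1 were pretreated with the PDE4 inhibitor Ro 20174, exposed to compounds for 30 min at 37C, lysed, and cAMP was read by TR-FRET. Data normalized to buffer (basal) and 29 nM porcine relaxin (100%).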
# * marks the source's active call; other numbers are inactive results; i = inactive; ? = inconclusive; · = no result given; ! = not active in a repeat; [ ] = remark or other dose. This is a sample that favours compounds with a hit; in the whole collection about 1.3% have one here.
SMILES,gsp ag,TSHR antag,pAkt inh,gsp antag,RXFP1 antag,RXFP1 agonist
COc1ccc(OC)c(S(=O)(=O)NCc2ccccn2)c1,-17%,-3,i,9%,3,11%
O=c1cc(N2CCCCC2)c(-c2ccccc2)nn1Cc1ccccc1,-1%[15.4 µM],12,i,?,-120*,0%
CCOC(=O)Cc1csc(SCC(=O)c2c(N)n(CC(C)C)c(=O)n(C)c2=O)n1,3%,-31,i,11µM*,7,2%
CCC(C)Sc1cccc(-c2nc3ccc(C)cn3c2NCc2ccccc2)c1 (stereo unspecified),·,-79*,i,?,·,13%
O=C(CSc1nnc(Cn2nnc3ccccc32)o1)N(Cc1ccc(F)cc1)c1ccccc1,7%,-30,i,?,-16,-1%
Cc1cccc(-n2c(SCC(N)=O)nc3c(c2=O)C2(CCCC2)Cc2ccccc2-3)c1,10µM*,-1,i,3%,·,29%
Cc1ccc2nc(SCC(=O)Nc3ccccc3N3CCOCC3)c(C#N)cc2c1,22µM*,8,i,-6%,8,21%
Cc1c(C(=O)NCc2ccc3c(c2)OCO3)oc2ccc(S(=O)(=O)N3CCC(C)CC3)cc12,-31%,-16,i,2%,-3,-1%
O=C(NCc1n[nH]c(=S)n1-c1ccc(Cl)c(Cl)c1)c1ccc(S(=O)(=O)N2CCCCC2)cc1,-9%,0,i,1%,-60*,1%
COc1ccccc1OCCCCN1CCN(C(c2ccccc2)c2ccccc2)CC1,14%[15.4 µM],31,i,-14%,-80*,-1%
CC(C)[C@H](NC(=O)OC(C)(C)C)c1nnc(SCC(=O)Nc2ccc(Br)cc2)o1,5%,-38,i,35µM*,7,2%
O=C(NNC(=O)c1ccccc1O)c1ccc(Cl)c(S(=O)(=O)N2CCc3ccccc32)c1,-7%[15.4 µM],·,i,?,-73*,0%
CCC(=O)C(Cc1ccccc1)(Cc1ccccc1)CC(C)N(C)C (stereo unspecified),·,·,·,·,-11,·
CCOC(=O)c1ccc(NC(=O)c2nc(S(=O)(=O)Cc3ccccc3)ncc2Cl)cc1,-30%[15.4 µM],?,i,-13%,-62*!,1%
Cc1[nH]ccc(=O)c1OCc1c(Cl)cccc1Cl,?,4,-114%*,10%,-6,-1%
CCOc1ccccc1N1CCN(C(=O)c2c(CC)noc2C)CC1,1%,0,i,-8%,-9,1%
CCOc1ccc(NC(=O)Cn2nnc(-c3ccccc3NC(=O)C3CC3)n2)cc1,-16%,-8,-126%*,7%,-2,1%
CCCCN(Cc1cc2cc(OC)ccc2[nH]c1=O)C(=O)c1ccco1,?,-3,-93%*,-9%,-16,1%
O=C1c2ccccc2C(=O)C1c1ccnc2ccccc12,-18%,-19,-122%*,-1%,9,-4%
Cc1ccc(SCc2c(C(=O)N/N=C/c3ccccc3)nnn2-c2nonc2N)cc1,9%[15.4 µM],-5,i,-31%,-32,-3%
O=C(Nc1cccc(Cl)c1Cl)C1CCCC1,-1%[15.4 µM],·,i,4%,-16,·
CCn1c2ccccc2c2nnc(SCC(=O)NCCOC)nc21,10µM*,-3,·,4%,13,10%
COc1ccc(OCC(=O)OCc2cc(=O)n3cc(C)sc3n2)cc1,·,·,·,·,·,2%
COc1ccc(-c2cn3nc(N4CCC(C(=O)Nc5ccccc5OC)CC4)sc3n2)cc1,·,·,·,·,-11,8%
Cc1nn(CCC(=O)NCc2cccc(Br)c2)c(=O)c2nn(-c3ccccc3)c(C)c12,·,·,·,·,-26,1%
SMILES,gsp ag,TSHR antag,pAkt inh,gsp antag,RXFP1 antag,RXFP1 agonist
COc1ccc(NC(=O)CN(C)C(=O)CC2CCCC2)cc1,-12%[15.4 µM],4,i,12%,-74*,-1%
Cc1cccc(C)c1Nc1c(-c2ccccc2F)nc2cccc(C)n12,·,·,·,·,-100*,5%
CCOC(=O)c1cc(CC)sc1NC(=O)c1ccc2c(c1)OCCO2,-38%,-11,-113%*,?,-3,-1%
CC(C)CCn1c(=O)c2ccccc2n2c(CCC(=O)NCC3CCCO3)nnc12 (stereo unspecified),32µM*,-11,i,6%,-13,?
Cc1ccc2c(C)cc(=S)[nH]c2c1,22µM*,-8,i,18%,8,28µM*
CC1(C(=O)NS(=O)(=O)c2ccc(Cl)cc2)CCN1C(=O)Cc1ccc(Cl)cc1Cl (stereo unspecified),·,·,i,·,·,·
CCOC(=O)c1c(C)[nH]c(C(=O)OC(C)C(=O)NC2(C#N)CCCCC2)c1C (stereo unspecified),-143%,·,i,·,1,·
Cc1nc2ccccn2c1C(=O)NNC(=S)Nc1ccc(Cl)cc1,3%[15.4 µM],0,i,-20%,-6,2%
Cc1cc(C)n(-c2ccc(OCC(=O)O)nn2)n1,?,3,i,5%,3,1%
COc1ccccc1CCN=C(N)NS(=O)(=O)c1ccc(C)c(C)c1,16%,12,i,4%,3,0%
Cn1c(=O)c2c(ncn2CCC(=O)N/N=C/c2cccnc2)n(C)c1=O,42%[15.4 µM],-2,i,1%,5,16µM*
O=C(CSc1ccc(Cl)cc1)c1ccco1,-4%,5,-97%*,8%,-15,1%
CCS(=O)(=O)c1ccc(-c2csc(-c3ccc(Cl)cc3)n2)c(Cl)c1Cl,-26%,2,i,16%,-16,0%
CC(=O)COC(=O)c1cc(-c2ccc(C)cc2)nc2ccccc12,-6%,3,i,?,3,0%
CN(C)CCN(C(=O)c1ccc2ccccc2c1)c1nc2cc3c(cc2s1)OCCO3,21%,-10,i,-14%,-28,1%
CCOc1ccccc1C1N=C(N)Nc2nc3ccccc3n21 (stereo unspecified),·,·,·,·,·,3%
Cc1cc(/C=C2/NC(=O)N(Cc3ccccc3F)C2=O)c(C)n1C(C)C,-5%[15.4 µM],3,i,11µM*,-22,2%
Cc1ccc(CNC(=O)C(C)n2nc(C)c3sc4ccccc4c3c2=O)cc1 (stereo unspecified),·,·,·,·,-24,32µM*
